Experimental data: PubChem BioAssay
Values joined by “and” are separate entries in the source; they are usually repeats but may differ in a detail not shown here. Equal values may be shown once. Where a SMILES comes first, the peptide text is derived from it. The star is where a group is joined. Boc = CC(C)(C)OC(=O)*; OBn = c1ccc(CO*)cc1

Tests used:
[1] = system: Botulinum neurotoxin type F light chain protease (Clostridium botulinum); experiment: Clostridium botulinum type F light chain protease inhibitors, microsphere substrate cleavage, validation (AID 588459); conditions: multiplex microsphere protease substrate cleavage assay, flow cytometry; at 10 µM; hits give high values
[2] = target: Botulinum neurotoxin type A (Clostridium botulinum) (UniProt P0DPI0); experiment: BoNT/A light chain protease inhibitors, biochemical, multiplex microsphere flow cytometry, validation set (AID 588460); conditions: at 10 µM, hits give high values
[3] = target: Lethal factor (Bacillus anthracis) (UniProt P15917); experiment: Bacillus anthracis lethal factor inhibition, microsphere flow cytometry protease assay, validation at 10 µM (AID 588461); conditions: multiplex microsphere protease cleavage assay, hits give high values

Measured: inhibition

O=c1[nH]c(=O)n([C@H]2C[C@H](O)[C@@H](CO)O2)cc1C(F)(F)F
inactive: [1] -1% | [2] 0% | [3] 3.3%

O=C(/C=C/c1ccccc1)c1ccccc1
inactive: [1] -1.7% | [2] -0.6% | [3] -0.6%

O=C(Nc1cccc(Cl)c1)N1CCN2C(=O)c3ccccc3C12c1ccccc1 (stereo not drawn)
inactive: [1] -3.9% | [2] -0.1% | [3] -4.4%

CN1CCC(OC(c2ccccc2)c2ccccc2)CC1
inactive: [1] -0.8% | [2] -0.5% | [3] -5.1%

CC1(C)CC(=O)c2cnc(NC(=O)C3CCCC3)nc2C1
inactive: [1] 1.2% | [2] -1.3% | [3] -3.2%

Cc1ccc(CSCC(=O)NCCCN2CCOCC2)cc1
inactive: [1] 1.4% | [2] -1.7% | [3] 3.8%

CSc1ccc2c(c1)N(CCC1CCCCN1C)c1ccccc1S2 (stereo not drawn)
inactive: [1] -0.1% | [2] -0.8% | [3] -7%

Cc1oc2ccc(OC(=O)c3cccs3)cc2c1C(=O)OC(C)C
inactive: [1] -0.1% | [2] -1.1% | [3] 3.1%

COc1ccc(CN(CCN(C)C)c2ccccn2)cc1
inactive: [1] 0.8% | [2] 1.3% | [3] -14.9%

Cc1oncc1C(=O)Nc1ccc(C(F)(F)F)cc1
inactive: [1] 0.9% | [2] 0.7% | [3] 2.2%

O=C(O)C1Cc2ccccc2CN1S(=O)(=O)c1ccccc1 (stereo not drawn)
inactive: [1] 0.8% | [2] 0.6% | [3] -3.3%

CCc1ccc(CN(C)Cc2nc(Cc3ccccc3)no2)nc1
inactive: [1] 1.4% | [2] 0.5% | [3] 1.2%

CC(/C=C1\SC(=O)N(CCCC(=O)O)C1=O)=C\c1ccccc1
inactive: [1] 3.5% | [2] 1.3% | [3] -5.6%

CN1C(=O)C(O)(CC(=O)c2ccccc2O)c2cc(Br)ccc21 (stereo not drawn)
inactive: [1] 3.2% | [2] -0.1% | [3] -5.4%

CC1(C)S[C@@H]2[C@H](NC(=O)C(C(=O)O)c3ccccc3)C(=O)N2[C@H]1C(=O)O (stereo partly drawn)
inactive: [1] 3.8% | [2] 1.2% | [3] -6.1%

OC(CCN1CCCC1)(c1ccccc1)C1CCCCC1 (stereo not drawn)
inactive: [1] -0.8% | [2] -0.7% | [3] -2.2%

Cc1ccc(SCC(=O)Nc2nccs2)cc1
inactive: [1] -4.8% | [2] -0.5% | [3] -5.6%

O=C1[C@@H]2CSCN2C(=O)CN1Cc1ccc(F)cc1
inactive: [1] 1.2% | [2] 0.7% | [3] 3.4%

CN(C)CCCN1c2ccccc2Sc2ccccc21
inactive: [1] -0.5% | [2] -0.5% | [3] -3.7%

CC(C)CC(NC(=O)C(NC(=O)OC(C)(C)C)C(C)C)C(=O)NC(CCC(=O)OCc1ccccc1)C(N)=O (stereo not drawn) (Boc-Val-Leu-Glu(OBn)-NH2; configuration not given here)
inactive: [1] 2.1% | [2] -1.3% | [3] -0.4%

C(=C\c1ccccc1)/CN1CCN(C(c2ccccc2)c2ccccc2)CC1
inactive: [1] -0.8% | [2] -1.7% | [3] -9.2%

N/C(Cc1ccc(Cl)cc1Cl)=N\OC(=O)c1ccc(Br)o1
inactive: [1] -0.8% | [2] -2.5% | [3] -7.4%

Cn1c2ccccc2c2cc(/C=C(\NC(=O)c3ccccc3)C(=O)O)ccc21
inactive: [1] -0.2% | [2] 0.3% | [3] 4.6%

Cc1cnc(C(=O)NCCc2ccc(S(=O)(=O)NC(=O)NC3CCCCC3)cc2)cn1
inactive: [1] 0.7% | [2] -0.2% | [3] -0.1%

CCCCNC(=O)NS(=O)(=O)c1ccc(C)cc1
inactive: [1] 1.1% | [2] 1.1% | [3] 1%

COc1ccc(OC)c(NC2=C(Cl)C(=O)N(Cc3ccccc3)C2=O)c1
inactive: [1] 0% | [2] -2.2% | [3] -12.4%

C[C@H]([C@@H](N)C(=O)N[C@@H](C(=O)O)[C@@H]1O[C@H](n2ccc(=O)[nH]c2=O)[C@@H](O)[C@H]1O)[C@@H](O)c1ccc(O)cn1
inactive: [1] 0.3% | [2] -1% | [3] -3.6%

COc1ccccc1C(=O)Oc1ccc2c(c1)O/C(=C\c1ccncc1)C2=O
inactive: [1] -0.7% | [2] 0.7% | [3] -8.2%

CC(=O)CSc1ncnc2c1cnn2-c1ccccc1
inactive: [1] 2.3% | [2] 0.8% | [3] -1.6%

O=C(O)c1cc2cc(F)ccc2[nH]1
inactive: [1] 5% | [2] 2.4% | [3] 4%

COc1ccc(CC(=O)N2CC3(C)CC2CC(C)(C)C3)cc1OC (stereo not drawn)
inactive: [1] -2.6% | [2] -1.4% | [3] -0.4%

COc1cccc(N2CC(O)=C(c3nc4ccccc4c(=O)[nH]3)C2=N)c1
inactive: [1] -2.2% | [2] -1.1% | [3] -6.2%

O=C(/C=C/c1ccco1)N1CCN(c2ccccc2)CC1
inactive: [1] -0.6% | [2] -1.8% | [3] -0.6%

O=S(=O)(NCCCCCNS(=O)(=O)c1ccccc1)c1ccccc1
inactive: [1] 0.4% | [2] -0.1% | [3] -0.7%

O=C1NC(=O)C(c2ccccc2)(c2ccccc2)N1
inactive: [1] 1.3% and 5.2% | [2] -1% and -1.4% | [3] 0.3% and -2.4%

CCOC(=O)C(=O)Nc1ccc(Oc2ccccc2)cc1
inactive: [1] 1.4% | [2] 0% | [3] 1.3%

COc1ccc(NC(=O)Nc2ccc(C(C)C)cc2)cc1
inactive: [1] 2.7% | [2] 1.5% | [3] 5.7%

COc1cc(Cl)cc2c1Sc1ccccc1/C2=C/CCN(C)C
inactive: [1] -4.5% | [2] -1.1% | [3] -16.6%

CC(C)[C@H](NC(=O)[C@@H]1CSCN1C(=O)OC(C)(C)C)C(=O)NCC1CCC(C(=O)O)CC1 (stereo partly drawn)
inactive: [1] -1.3% | [2] -1.5% | [3] -2.2%

CCOc1ccc(C(=O)Nc2ccc(N3CCN(C(C)=O)CC3)cc2)cc1[N+](=O)[O-]
inactive: [1] 1.6% | [2] 0% | [3] 0.9%

Nc1ccc(N)c(C(=O)O)c1
inactive: [1] -6.1% | [2] -14% | [3] -7.2%

CC(=O)OC(CC(=O)O)C[N+](C)(C)C (stereo not drawn)
inactive: [1] 3.4% | [2] 0% | [3] -3.6%

COC(=O)CCC(=O)CN
inactive: [1] 0.5% | [2] 0.6% | [3] 0.6%

CC12CCC(C(=O)NNc3ccccc3)(C(=O)C1=O)C2(C)C (stereo not drawn)
inactive: [1] 1.1% | [2] 0.4% | [3] -3.4%

CCOc1cc(C)cc2oc(=O)cc(-c3ccccc3)c12
inactive: [1] -2.2% | [2] -0.6% | [3] -4.4%

O=C(O)c1cc(-c2ccc3c(c2)OCO3)nc2ccc(Br)cc12
inactive: [1] -1% | [2] 3% | [3] -2.6%

Clc1ccc2c(c1)[C@H]1OCC[C@H]1[C@@H](c1ccco1)N2
inactive: [1] 0.3% | [2] -0.7% | [3] -4.1%

COc1cccc(N2C(=O)[C@H]3C(C(=O)c4cnccn4)=NN[C@H]3C2=O)c1
inactive: [1] 3% | [2] -0.2% | [3] 4.8%

CC(=O)Oc1ccc2c(=O)c(Oc3ccccc3[N+](=O)[O-])coc2c1
inactive: [1] 0.2% | [2] -1.2% | [3] -6.2%

NC(=O)c1cnccn1
inactive: [1] 0.4% | [2] 0.7% | [3] 5.7%

COc1ccc(C2NCCC3(O)CCCCC23)c(OC)c1OC (stereo not drawn)
inactive: [1] 4.3% | [2] -0.3% | [3] 4.4%

OCCN(CCO)c1nc(N2CCCCC2)c2nc(N(CCO)CCO)nc(N3CCCCC3)c2n1
inactive: [1] 4.8% | [2] 0.9% | [3] 8.5%

COc1ccc(CCN2C(=O)CSC2c2ccc(OC)c(OC)c2)cc1OC (stereo not drawn)
inactive: [1] -3.4% | [2] 0.4% | [3] 6.7%

CC1(C)[C@@H](O)CC[C@]2(C)[C@H]3C(=O)C=C4[C@@H]5C[C@@](C)(C(=O)O)CC[C@]5(C)CC[C@@]4(C)[C@]3(C)CC[C@@H]12
inactive: [1] 4.4% | [2] -1.5% | [3] -0.5%

CCOc1ccc(CC2c3cc(OCC)c(OCC)cc3CCN2C(=O)CN2CCN(C)CC2)cc1OCC (stereo not drawn)
inactive: [1] -5.9% | [2] -1.4% | [3] 7.9%

O=C1OC(c2ccc(O)cc2)(c2ccc(O)cc2)c2ccccc21
inactive: [1] -0.3% | [2] -0.8% | [3] -3.6%

CC(C)(C)OC(=O)N1CC(O)CC1C(=O)OCC(=O)c1ccc(Cl)cc1 (stereo not drawn)
inactive: [1] -2.2% | [2] -2.3% | [3] 0.1%

Cc1cc(OC(=O)CNC(=O)OC(C)(C)C)c2c(C)cc(=O)oc2c1
inactive: [1] -0.2% | [2] -0.7% | [3] 5.4%

Cc1ccc2c(CN3CCN(Cc4ccc5c(c4)OCO5)CC3)cc(=O)oc2c1C
inactive: [1] -2.8% | [2] 0.6% | [3] -5.7%

Cc1ccc2[nH]c3c(=O)n(CCCN4CCN(C)CC4)cnc3c2c1
inactive: [1] 7.8% | [2] -1% | [3] -2.5%

Cc1coc2cc3oc(=O)c(CCC(=O)O)c(C)c3cc12
inactive: [1] 3.6% | [2] -2% | [3] -2.2%
